From PubChem BioAssay (Tox21)
Inconclusive results are not listed. Calls of active or inactive are those of the source. Calls come from the whole dose curve.

Tests used:
[1] = target: Acetylcholinesterase (Homo sapiens) (UniProt P22303); assay: Acetylcholinesterase (AChE) small molecule antagonists: colormetric cell-based qHTS assay (AID 1347395); note: nearly all actives have a fitted effect of over 30% in size
Procedure, shortened: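 SH-SY5Y cells; cpd 30 min 37 C; + DTNB/acetylthiocholine, 90 min 37 C; colorimetric thiocholine read; qHTS.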

[2] = target: Acetylcholinesterase (Homo sapiens) (UniProt P22303); assay: Acetylcholinesterase (AChE) small molecule antagonists: enzyme-based qHTS assay (AID 1347397); settings: Potency: AChE enzyme activity inhibition; outcome: AChE enzyme activity inhibition; note: nearly all actives have a fitted effect of over 55% in size
Procedure, shortened: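 Recombinant human AChE (50 mU/mL) preincubated with compound 30 min at room temperature; acetylthiocholine plus DTNB then added, and thiocholine formation read colorimetrically after 10 min at room temperature. DMSO served as vehicle control.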

[3] = target: Acetylcholinesterase (Homo sapiens) (UniProt P22303); assay: Acetylcholinesterase (AChE) small molecule antagonists: fluorescence cell-based qHTS assay (AID 1347398); settings: Potency: AChE activity; outcome: AChE activity; note: nearly all actives have a fitted effect of over 50% in size
Procedure, shortened: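 SH-SY5Y cells (2000/well), attached overnight, incubated with compound 30 min at 37 C. Acetylthiocholine plus Thiolite Green then added for 40 min at room temperature. Thiocholine fluorescence (Ex/Em 490/520 nm) reports cellular AChE activity.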

[4] = target: Acetylcholinesterase (Homo sapiens) (UniProt P22303); assay: Acetylcholinesterase (AChE) small molecule antagonists: enzyme-based qHTS assay with human liver microsomes (AID 1347399); settings: Potency: qHTS inhibition; outcome: qHTS inhibition; note: nearly all actives have a fitted effect of over 60% in size
Procedure, shortened: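 Recombinant human AChE (50 mU/mL in the enzyme mix) and human liver microsomes (0.25 mg/mL final) were preincubated with compound and NADPH (0.25 mg/mL final) for 30 min at 37 C. Acetylthiocholine/DTNB was then added; thiocholine was read colorimetrically after 10 min at room temperature.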
% is set by controls: 0 for no effect and ±100 for the full control effect.

Acetylcholinesterase (Homo sapiens), sequence (P22303 whole entry, looked up): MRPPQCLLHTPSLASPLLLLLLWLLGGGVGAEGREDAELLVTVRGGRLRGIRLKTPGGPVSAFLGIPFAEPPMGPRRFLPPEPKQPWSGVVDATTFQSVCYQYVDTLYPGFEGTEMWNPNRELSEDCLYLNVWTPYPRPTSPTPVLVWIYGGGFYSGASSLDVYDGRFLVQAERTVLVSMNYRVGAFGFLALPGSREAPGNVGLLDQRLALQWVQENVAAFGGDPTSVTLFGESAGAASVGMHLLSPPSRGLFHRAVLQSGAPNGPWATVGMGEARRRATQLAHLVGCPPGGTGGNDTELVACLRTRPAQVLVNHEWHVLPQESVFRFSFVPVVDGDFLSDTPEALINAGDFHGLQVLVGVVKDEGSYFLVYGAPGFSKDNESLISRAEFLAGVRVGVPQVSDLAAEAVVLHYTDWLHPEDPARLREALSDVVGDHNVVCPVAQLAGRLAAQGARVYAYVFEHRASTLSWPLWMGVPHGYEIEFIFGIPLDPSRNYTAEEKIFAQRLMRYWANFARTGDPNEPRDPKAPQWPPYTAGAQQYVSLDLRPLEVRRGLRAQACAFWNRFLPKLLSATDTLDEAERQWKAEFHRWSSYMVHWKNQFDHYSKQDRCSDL

Cc1ccc(-c2cc(C(F)(F)F)nn2-c2ccc(S(N)(=O)=O)cc2)cc1
inactive: Potency [1] | Potency [2] | Potency [3] | Potency [4]

CC(=O)/C(C)=C/C1C(C)=CCCC1(C)C (stereo not given)
inactive: Potency [1] | Potency [2] | Potency [3] | Potency [4]

Nc1ccc([N+](=O)[O-])c(C(F)(F)F)c1
inactive: Potency [1] | Potency [2] | Potency [3] | Potency [4]

CNC(=O)CN(CCN(CCN(CC(=O)[O-])CC(=O)NC)CC(=O)[O-])CC(=O)[O-].O.[Gd+3]
inactive: Potency [1] | Potency [2] | Potency [3] | Potency [4]

CCCCCCCCCCCCCCCC(=O)OC
inactive: activity, negative = inhibition [1] 2.77% [at 23.6 µM] | activity change, negative = inhibition [2] -0.557% [at 23.6 µM] | activity change, negative = inhibition [3] 2.99% [at 23.8 µM] | activity change, negative = inhibition [4] 0.243% [at 23.6 µM]

OCc1c2ccccc2cc2ccccc12
inactive: Potency [1] | Potency [2] | Potency [3] | Potency [4]

COC(=O)Nc1nc2ccc(Sc3ccccc3)cc2[nH]1
inactive: Potency [1] | Potency [2] | Potency [3] | Potency [4]

CNC(=O)c1ccccc1
inactive: Potency [1] | Potency [2] | Potency [3] | Potency [4]

C=CC(=O)OCC(Br)CBr (stereo not given)
inactive: Potency [1] | Potency [2] | Potency [3] | Potency [4]

N=C(N)N
inactive: Potency [1] | Potency [2] | Potency [3] | Potency [4]

CCCCCCCCCCCCCCC(=O)NC(CO)CCCCCCCCCCCCCC (stereo not given)
inactive: Potency [1] | Potency [2] | Potency [3] | Potency [4]

CCC(CO)(CO)CO
inactive: Potency [1] | Potency [2] | Potency [3] | Potency [4]

CCc1nc(N)nc(N)c1-c1ccc(Cl)cc1
inactive: Potency [1] | Potency [2] | Potency [3] | Potency [4]

Cc1cccc(OCCOc2cccc(C)c2)c1
inactive: Potency [1] | Potency [2] | Potency [3] | Potency [4]

Cn1c(=O)c2[nH]c(Br)nc2n(C)c1=O
inactive: Potency [1] | Potency [2] | Potency [3] | Potency [4]

COc1ccccc1N1CCN(CCCCNC(=O)c2ccc(-c3ccc(C(C)=O)cc3)cc2)CC1
inactive: Potency [1] | Potency [2] | Potency [3] | Potency [4]

CCCCCCCCCCOS(=O)(=O)O
inactive: Potency [1] | Potency [2] | Potency [3] | Potency [4]

O=C(O)COc1nn(Cc2ccccc2)c2ccccc12
inactive: Potency [1] | Potency [2] | Potency [3] | Potency [4]

COC(C)(C)CCO
inactive: Potency [1] | Potency [2] | Potency [3] | Potency [4]

Cc1cc(F)ccc1-c1cc(N2CC[C@@H](O)[C@H]2CO)ncc1N(C)C(=O)C(C)(C)c1cc(C(F)(F)F)cc(C(F)(F)F)c1
inactive: Potency [1] | Potency [2] | Potency [3] | Potency [4]

Nc1ccc(S(=O)(=O)c2ccc(N)cc2)cc1
inactive: Potency [1] | Potency [2] | Potency [3] | Potency [4]

C=CC(=O)OCC(O)COc1ccccc1 (stereo not given)
inactive: Potency [1] | Potency [2] | Potency [3] | Potency [4]

CCOc1cccc(-n2cc(C(=O)N3CCN(c4cc(C(=O)O)c5ccccc5c4)CC3)nc2-c2ccc(C)cc2)c1
inactive: Potency [1] | Potency [2] | Potency [3] | Potency [4]

O=C(NO)C1(NS(=O)(=O)c2ccc(Oc3ccc(F)cc3)cc2)CCOCC1
inactive: Potency [1] | Potency [2] | Potency [3] | Potency [4]

Cc1cc(=O)oc2cc(O)cc(O)c12
inactive: Potency [1] | Potency [2] | Potency [3] | Potency [4]

O=C(O)CSCC(=O)NC1CCSC1=O (stereo not given)
inactive: Potency [1] | Potency [2] | Potency [3] | Potency [4]

c1ccc(CSCc2ccccc2)cc1
inactive: Potency [1] | Potency [2] | Potency [3] | Potency [4]

CC1(C)C(O)C(C)(C)C1O (stereo not given)
inactive: Potency [1] | Potency [2] | Potency [3] | Potency [4]

CCCCCCCCCCCCOCC1CO1 (stereo not given)
inactive: Potency [1] | Potency [2] | Potency [3] | Potency [4]

C=C(C)C(=O)OCCCCCCCCCCCC
inactive: Potency [1] | Potency [2] | Potency [3] | Potency [4]

C/C=C/c1ccc(O)c(OC)c1
inactive: Potency [1] | Potency [2] | Potency [3] | Potency [4]

CCCCC(CC)COCCCN (stereo not given)
inactive: Potency [1] | Potency [2] | Potency [3] | Potency [4]

CC(C)OB(OC(C)C)OC(C)C
inactive: Potency [1] | Potency [2] | Potency [3] | Potency [4]

C/C(=N\O)c1ccc(OCC(=O)N2CCCCC2)cc1
inactive: Potency [1] | Potency [2] | Potency [3] | Potency [4]

CCCCCCCCCCCCC(=O)O
inactive: Potency [1] | Potency [2] | Potency [3] | Potency [4]

CC(C)OC(=O)OCOP(=O)(CO[C@H](C)Cn1cnc2c(N)ncnc21)OCOC(=O)OC(C)C
inactive: Potency [1] | Potency [2] | Potency [3] | Potency [4]

Nc1ccc(N=Nc2ccccc2)c(N)n1
inactive: Potency [1] | Potency [2] | Potency [3] | Potency [4]

C=Cc1ccc(O)c(OC)c1
inactive: Potency [1] | Potency [2] | Potency [3] | Potency [4]

FC(F)(Cl)C(F)(Cl)Cl
inactive: Potency [1] | Potency [2] | Potency [3] | Potency [4]

CC/C=C\CCOC(=O)CCCCC
inactive: Potency [1] | Potency [2] | Potency [3] | Potency [4]
